# Source: PubChem BioAssay AID2568 (National Center for Advancing Translational Sciences (NCATS), 2010)
# Results filed as inconclusive are left out. Activity calls are given as the source filed them. The call rests on the fitted dose curve.
# Molecular target: Neuropeptide S receptor (Homo sapiens) (UniProt Q6W5P4)
# Assay: Confirmation Concentration-Response Assay for Antagonists of the Neuropeptide S Receptor: cAMP Signal Transduction, SAR for Probe
# Summary of the method: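 The IC50 values come from Hill fits of the 665/620 nm LANCE TR-FRET cAMP signal. Before detection, NPSR-expressing CHO cells were treated with compound (up to 46 μM final) and then challenged for 60 min at 37 °C with stimulation reagent containing 100 nM NPS plus the PDE inhibitor RO-201724.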
# Sequence of Neuropeptide S receptor (Homo sapiens) (Q6W5P4 whole entry, looked up): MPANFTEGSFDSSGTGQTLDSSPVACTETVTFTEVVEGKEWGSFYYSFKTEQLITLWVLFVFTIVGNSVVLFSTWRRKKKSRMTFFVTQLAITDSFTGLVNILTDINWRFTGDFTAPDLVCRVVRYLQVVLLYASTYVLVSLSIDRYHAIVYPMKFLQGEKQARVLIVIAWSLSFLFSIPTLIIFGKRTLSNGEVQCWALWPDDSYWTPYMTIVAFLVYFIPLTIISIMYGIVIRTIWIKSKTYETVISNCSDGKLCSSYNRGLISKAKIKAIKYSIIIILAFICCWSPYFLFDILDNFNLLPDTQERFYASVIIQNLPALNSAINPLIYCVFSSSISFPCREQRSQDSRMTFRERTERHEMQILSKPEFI
row,SMILES,Potency
1,COc1ccc(C2c3c(ncn(CCCc4ccccc4)c3=N)Oc3ccc4ccccc4c32)cc1OC (centres undefined),24.4 µM (active)
2,Cc1c(P(=S)(c2ccccc2)c2ccccc2)c2ccccc2n1C(=O)NCc1ccc(F)cc1,31.5 µM (active)
3,Cc1c(P(=S)(c2ccccc2)c2ccccc2)[n+]2ccccc2n1CC(=O)c1ccccc1,4.45 µM (active)
4,COc1cccc(C2c3c(ncn(-c4ccccc4-c4ccccc4)c3=N)Oc3ccc4ccccc4c32)c1 (centres undefined),38.7 µM (active)
5,COc1cccc(C2c3c(ncn(-c4ccncc4)c3=N)Oc3ccc4ccccc4c32)c1 (centres undefined),19.4 µM (active)
6,C[n+]1cc(C(O)(c2ccccc2)c2ccccc2)n2ccccc21,inactive
7,COc1ccc(C2C3=C(N=CN(CCN4CCOCC4)C3N)Oc3ccccc32)cc1OC (centres undefined),inactive
8,O=C1OC(c2ccccc2)(c2ccccc2)N2CCN(C(=O)NCc3ccc(F)cc3)CC12 (centres undefined),1.94 µM (active)
9,COc1cccc(C2c3c(ncn(-c4ccccc4C)c3=N)Oc3ccc4ccccc4c32)c1 (centres undefined),9.72 µM (active)
10,COc1cccc(C2c3c(ncn(-c4ccc(F)cc4)c3=N)Oc3ccc4ccccc4c32)c1 (centres undefined),15.4 µM (active)
11,COc1cccc(C2c3c(ncn(-c4ccccn4)c3=N)Oc3ccc4ccccc4c32)c1 (centres undefined),30.7 µM (active)
12,COc1cccc(C2c3c(ncn(-c4ccc(Br)cc4)c3=N)Oc3ccc4ccccc4c32)c1 (centres undefined),15.4 µM (active)
13,COc1ccc(C2c3c(ncn(Cc4ccccc4)c3=N)Oc3ccc4ccccc4c32)cc1OC (centres undefined),19.4 µM (active)
14,COc1ccc(C2c3c(n(Cc4ccccc4)cnc3=N)Oc3ccc4ccccc4c32)cc1OC (centres undefined),48.7 µM (active)
